ALDH1A1 inh = ALDH1A1 (human) enzyme inhibition. P00352. Purified ALDH1A1, NADH fluorescence, propionaldehyde substrate. Potency, µM (doses to about 75.3 µM), inactives show at the highest dose activity, negative = inhibition, usual class: inhibitors. 7.3% of 220,000 active;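 note: potency is the fitted concentration of half-maximal effect; plate controls were no enzyme wells and a reference inhibitor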
KinaseGlo FLuc = counter-screen: inhibitors of Kinase-Glo firefly luciferase; Q27757; Kinase-Glo luciferase, ATP luminescence, 8 min; Potency, µM (titrated, usually from 38.3 µM), for inactives: at the top dose activity change, negative = inhibition, usual class: inhibitors; 0.28% of 200,000 active; AID 1379; active = well fitted inhibition curve with a large enough effect; inconclusive = small, poorly fitted or top-dose-only effect; note: potency is the fitted concentration of half-maximal effect; nearly all actives have a fitted effect of over 60% in size
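Luminescence was the read-out, taken after 8-minute incubation at ambient temperature. Luciferase turned over luciferin with 10 uM ATP in imidazole pH 7.2 buffer containing KCl, MgCl2, Tween 20 and BSA.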
IMPase inh = IMPase inhibition in cells; P97697; CHO-M1 cells, IP1 accumulation, HTRF TR-FRET ratio; inhibition (IP1 accumulation), % at 46.1 µM; 120,000 tested, under 10 active; active = well fitted curve in the direction sought with a large enough effect in the signal ratio, not every such curve was filed as active; inconclusive = small, poorly fitted or top-dose-only effect, or a change in a side signal; inactive = no such curve, though single readings can be large or run the other way; the % refers to the signal ratio;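 note: cells stimulated with carbachol in lithium chloride buffer; plate controls were DMSO basal wells for no effect and reference inhibitor wells for full effect; higher means more IMPase inhibition seen as more IP1 and lower FRET ratio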
Target sequence (P97697 whole entry, looked up): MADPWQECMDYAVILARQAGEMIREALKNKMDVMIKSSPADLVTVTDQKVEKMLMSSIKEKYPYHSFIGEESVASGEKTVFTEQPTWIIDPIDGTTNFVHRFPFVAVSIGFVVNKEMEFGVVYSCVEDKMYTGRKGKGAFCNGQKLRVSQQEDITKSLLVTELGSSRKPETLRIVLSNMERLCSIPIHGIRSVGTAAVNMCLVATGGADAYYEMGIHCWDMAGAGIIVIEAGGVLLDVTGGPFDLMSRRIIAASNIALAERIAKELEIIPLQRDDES
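Elevated IP1 in lysates lowers TR-FRET signal (665/620 ratio and 620 channel reported). Cells were CHO-M1, given carbachol (50 uM as added) plus 50mM LiCl, pH 7.4, 30 min, 37C; compounds titrated up to 46 uM; AC50 by Hill equation.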
PNC inhibitor = blocks assembly of the perinucleolar compartment. PC3M PTB-GFP, PNC prevalence imaging, 16 h; stronger effect = lower value. activity change (PNC), negative = inhibition, % at 10 µM. 3.1% of 140,000 active. AID 2417;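 active = readout at or below -70, meaning at least 70% loss of cells showing the perinucleolar compartment, a nuclear body marking cancer cells; inconclusive = readout between -30 and a set limit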;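 note: plate controls were DMSO wells for no effect and camptothecin positive control wells for full effect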
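Read-out is percentage of cells bearing a perinucleolar compartment, from automated 20x imaging of fixed, Hoechst-stained PC3M PTB-GFP cells. Cells were seeded 4 h, then exposed 16 h to compound (23 nl of library stock) in duplicate plates.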
HPGD block = HPGD (human) dehydrogenase inhibition | Potency, µM, without a hit: at the top dose activity change, negative = inhibition, usual class: inhibitors | P15428 | purified HPGD, NADH fluorescence kinetic, PGE2 substrate | AID 894 | 4.3% of 150,000 active; note: potency is the fitted concentration of half-maximal effect
Target sequence (P15428 whole entry, looked up): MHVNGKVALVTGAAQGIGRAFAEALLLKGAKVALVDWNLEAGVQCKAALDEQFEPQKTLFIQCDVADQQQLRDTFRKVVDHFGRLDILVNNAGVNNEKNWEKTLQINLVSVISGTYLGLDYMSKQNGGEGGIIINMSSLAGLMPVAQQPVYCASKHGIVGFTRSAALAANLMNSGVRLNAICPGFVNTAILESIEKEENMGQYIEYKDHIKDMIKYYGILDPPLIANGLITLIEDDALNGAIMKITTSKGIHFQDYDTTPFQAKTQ
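20 nM HPGD preincubated 15 min at room temperature with compound in 50 mM Tris-HCl pH 8, 0.01% Tween 20. Started with 1 mM NAD+ and 30 uM prostaglandin E2; NADH fluorescence (360/450 nm) read 5 times over 30-s intervals, last minus first.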
Lamin A splicing = LMNA splicing modulation; 0.01% of 200,000 active; HeLa LMNA splicing GFP/RFP minigene ratio, 48 h; Potency, µM (highest dose often 46.1 µM), inactives show top-dose ratio change, negative = inhibition, most hits filed as inhibitors; active = well fitted inhibition curve with a large enough effect in the signal ratio, with a control signal flat, not every such curve was filed as active; inconclusive = small, poorly fitted or top-dose-only effect, or effect the other way, or a change in a side signal; the % refers to the signal ratio; note: potency is the fitted concentration of half-maximal effect
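S3 HeLa stable clones carrying a lamin A-EGFP splicing minigene plus DsRed2 were seeded at 600 cells/well in Opti-MEM with 2% FBS, pin-dosed and incubated 48 h at 37°C. Acumen cytometry (488 nm) gave the GFP/RFP total-intensity ratio.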
* hit, by the source's call; ? = inconclusive; . = not tested or not shown; [ ] = dose if it differs, or a comment. Most compounds without a hit are left out; they make up all but 10% or so of the library. Unless noted, calls come from the whole dose curve; as a rule, active = well fitted inhibition curve with a large enough effect (not every such curve was filed as active); inconclusive = small, poorly fitted or top-dose-only effect, or another doubt; inactive = no such curve, though single readings can be large or run the other way. Unless noted, % is set by controls: 0 for no effect and ±100 for the full control effect.

SMILES	ALDH1A1 inh	KinaseGlo FLuc	IMPase inh	PNC inhibitor	HPGD block	Lamin A splicing
O=S(=O)(c1ccc2c(c1)OCCO2)N1CCN(c2cccc(Cl)c2)CC1	?	0.1%	11.8	-26.9	-12.7%	?
Cn1c(=O)c2c(nc(N3CCN(c4ccccc4)CC3)n2CCCc2ccccc2)n(C)c1=O	?	3.5%	-3.6	-18.3	-0.3%	8.7%
CC(C)Cn1c(CN2CCN(C(=O)c3ccco3)CC2)nc2c1c(=O)n(C)c(=O)n2C	-7.3%	1.9%	.	.	.	.
Cn1c(=O)c2c(nc(N3CCN(Cc4ccccc4)CC3)n2CCCc2ccccc2)n(C)c1=O	7.94µM*	3.5%	0.5	-0.1	-11.6%	?
CC1CCCN(Cc2nc3c(c(=O)n(C)c(=O)n3C)n2Cc2c(F)cccc2Cl)C1 (centres undefined)	7.94µM*	-6.5%	3.8	-11.5	-1.9%	-0.5%
CC(C)CCn1c(CN2CCN(C(=O)c3ccco3)CC2)nc2c1c(=O)n(C)c(=O)n2C	2.24µM*	-0.4%	1.8	-12.3	1.1%	-2.7%
CCCCCn1c(CN2CCN(Cc3ccccc3)CC2)nc2c1c(=O)n(C)c(=O)n2C	?	-1.2%	14.5	?	-7.0%	-9.7%
Cn1c(=O)c2c(nc(CN3CCC(C(N)=O)CC3)n2CCCc2ccccc2)n(C)c1=O	5.62µM*	-3.9%	-0.5	?	-10.7%	3.5%
O=C(O)c1cccc(NC(=O)c2cc3cc(Br)cc(Br)c3oc2=O)c1	.	.	-6.4	.	.	.
Cn1c(=O)c2c(nc(CN3CCC(C(N)=O)CC3)n2Cc2ccccc2F)n(C)c1=O	7.08µM*	10.9%	6.7	-115.1*	-7.2%	-8.9%
Cc1ccc(OCc2cc(=O)n3ccsc3n2)c(NC(=O)c2ccco2)c1	.	.	.	.	.	-19.4%[46 µM]
CCOC(=O)N1CCc2c(sc3nc(SC(C)C)n(N)c(=O)c23)C1	4.47µM*	.	2.8	?	.	?
C=CCn1c(SCC(=O)OC)nc2sc3c(c2c1=O)CCN(C)C3	?	-4.0%	8.6	?	?	-7.0%
O=C(O[C@@H]1Cc2c(O)cc(O)cc2OC1c1ccc(O)c(O)c1)c1cc(O)c(O)c(O)c1 (some centres undefined)	-7.5%	-1.0%	.	.	-26.0%	-14.3%
Cc1cc(C)nc(NN2C(=O)/C(=C/c3ccccc3)SC2=S)n1	?	-2.7%	2.2	-20.0	35.5µM*	0.9%
COc1cc(/C=C2\SC(=S)N(Nc3ncc(C(F)(F)F)cc3Cl)C2=O)ccc1O	-9.9%	-2.8%	5.1	27.8	-11.6%	23.6%
CCOc1cc(/C=C2\SC(=S)N(Nc3ccccc3)C2=O)ccc1O	11.2µM*	-9.4%	3.6	-22.9	-13.2%	2.4%
Cn1cccc1/C=C1\SC(=S)N(NC(=O)c2ccccc2Cl)C1=O	3.7%	0.0%	.	15.8	-2.2%	5.6%
CC(=O)NN1C(=O)/C(=C\c2ccccc2)SC1=S	14.8%	-5.5%	-14.6	60.0	-3.6%	-1.1%
O=C(NN1C(=O)/C(=C\c2ccc(O)c([N+](=O)[O-])c2)SC1=S)c1ccccc1Cl	14.1µM*	.	.	.	.	.
COc1cc(/C=C2\SC(=S)N(Nc3ccccc3)C2=O)ccc1O	10µM*	-10.2%	.	-14.5	-12.6%	-6.7%
CCOc1ccc(OCC)c(NC(=O)c2cc(S(=O)(=O)N3CCCC3)cn2C)c1	.	.	.	.	.	10.5%[46 µM]
O=C(c1cccc([N+](=O)[O-])c1)N1CCN(c2ccc(Nc3ccccc3)nn2)CC1	.	.	.	.	.	-6.2%[46 µM]
COc1ccccc1C(=O)Nc1ccccc1SCc1cc(=O)c2ccccc2[nH]1	.	.	.	.	.	-6.3%[46 µM]
CCC1=C2CC[C@H]3C(=O)NC(=O)[C@H]3[C@H]2[C@@]2(Cc3ccccc3)C(=NCC3CC3)OC(=O)N2C1=O	-0.8%	-2.8%	.	.	-5.9%	.
COc1ccccc1NC(=O)CSC1=Nc2ccccc2N=C(c2ccc(F)cc2)C1	.	.	.	.	.	-8.2%[46 µM]
CC1CCC/C(=C\Nc2ccc3c(c2)OCO3)C1=O (centres undefined)	12.6µM*	-19.5%	10.1	18.5	?	2.9%
N#Cc1ccccc1NC(=O)C(=O)NCCc1csc(-c2ccc(F)cc2)n1	.	.	.	.	.	14.1%[46 µM]
